PGE2 EP2 inh = inhibitors of human EP2 prostaglandin E2 receptor. 0.52% of 260,000 active. P43116. inhibition, % at 25 µM. C6 glioma cells expressing human EP2, cAMP TR-FRET; cells stimulated with saturating PGE2;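 active = percent inhibition above 40 after rounding to a whole number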;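 note: rat C6 glioma host cells with rolipram phosphodiesterase inhibitor present; the protocol text gives 20 µM as final concentration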
Target sequence (P43116 whole entry, looked up): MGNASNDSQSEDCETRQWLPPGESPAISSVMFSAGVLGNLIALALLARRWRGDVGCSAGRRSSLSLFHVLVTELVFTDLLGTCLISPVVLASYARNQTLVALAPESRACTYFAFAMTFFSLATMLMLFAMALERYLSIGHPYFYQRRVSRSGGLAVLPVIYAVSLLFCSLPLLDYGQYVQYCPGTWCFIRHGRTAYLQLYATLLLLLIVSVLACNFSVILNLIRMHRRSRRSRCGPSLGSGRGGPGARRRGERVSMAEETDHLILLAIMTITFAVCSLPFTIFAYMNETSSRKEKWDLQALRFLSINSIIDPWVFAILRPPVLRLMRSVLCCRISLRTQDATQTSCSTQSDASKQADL
Pf gametocyte = P. falciparum stage V gametocyte viability inhibition; P. falciparum stage V gametocytes, ATP luminescence, 24 h; inhibition, % at 10.9 µM; 0.065% of 150,000 active; AID 743093;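 active = inhibition above the mean plus 3 SD of compounds within the control limits, set per campaign, cut at about 38% in these data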;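 note: 0% = DMSO wells and 100% = medium only without gametocytes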
S1P3 antagonist = blocks the human S1P3 receptor | Q99500 | CHO S1P3 NFAT-BLA reporter, FRET fluorescence, antagonist mode | inhibition, % at 4.98 µM | 0.27% of 170,000 active;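 active = inhibition above the plate cutoff, the mean inhibition of test wells on that plate plus 3 SD, cut at about 28% in these data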;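 note: cells challenged with S1P at its EC80 of 0.8 µM; blue over green emission ratio from cleaved BLA substrate after 4 h stimulation; 0% = S1P-stimulated wells and 100% = unstimulated DMSO-only wells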
Target sequence (Q99500 whole entry, looked up): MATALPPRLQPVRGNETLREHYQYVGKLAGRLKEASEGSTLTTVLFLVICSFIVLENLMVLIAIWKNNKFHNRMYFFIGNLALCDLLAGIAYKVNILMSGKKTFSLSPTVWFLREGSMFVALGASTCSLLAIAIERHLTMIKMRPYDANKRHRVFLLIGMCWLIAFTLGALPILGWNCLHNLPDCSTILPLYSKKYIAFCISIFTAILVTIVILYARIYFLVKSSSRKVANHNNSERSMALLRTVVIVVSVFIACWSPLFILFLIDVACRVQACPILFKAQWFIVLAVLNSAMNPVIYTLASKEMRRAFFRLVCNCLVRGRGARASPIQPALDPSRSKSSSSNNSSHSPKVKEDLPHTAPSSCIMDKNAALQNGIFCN
EP2 mod = modulates human prostaglandin E2 receptor EP2 signaling; P43116; EP2-expressing cells, cAMP HTRF FRET, PGE2 co-stimulation; induction, % at 25 µM; 0.83% of 260,000 active; AID 940;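 active = compounds whose cAMP rise, as percent of the full-agonist control response, exceeds 60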;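 note: rat C6 glioma line stably carrying human EP2 under a CMV promoter; the protocol text gives 20 µM as final concentration; 100% = response of wells given 1 µM PGE2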
S1P4 antagonist = antagonists of human S1P4 receptor. AID 1510. inhibition, % at 4.98 µM. S1P4-expressing cells, antagonist mode, reporter read-out. O95977. 0.26% of 220,000 active; in the data active = inhibition above about 29%;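 note: 0% = wells stimulated with agonist and 100% = vehicle wells without agonist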
S1P4 agonist = human S1P4 receptor agonism | AID 1509 | O95977 | 0.35% of 220,000 active | S1P4-expressing cell line, agonist reporter assay | activation, % at 4.98 µM; in the data active = activation above about 11%;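 note: 0% = DMSO vehicle and 100% = reference agonist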
Numbers without * were called inactive; . = no result shown; ! = not active in a repeat. An excerpt weighted towards active compounds, which were near 1.9% of everything screened.

SMILES | PGE2 EP2 inh | Pf gametocyte | S1P3 antagonist | EP2 mod | S1P4 antagonist | S1P4 agonist
COc1ccc(C2CC(C(F)(F)F)n3nc(C(=O)O)cc3N2)cc1OC (stereo not drawn) | 6.3 | 2.0 | -9.8 | 61.6* | -2.0 | 0.3
Cc1cc(OCc2nc(N)nc(N)c2-c2ccc(Cl)c(Cl)c2)ccc1[N+](=O)[O-] | 68.2* | . | . | -34.9 | . | .
COC(=O)c1ccc(C(C(=O)NCc2ccccc2)N(Cc2ccco2)C(=O)c2cnccn2)cc1 (stereo not drawn) | 10.2 | . | -5.8 | -10.1 | 1.8 | 18.5*
c1ccc(-c2nc(N3CCCCCC3)c3ccccc3n2)nc1 | 10.4 | 13.8 | 29.3 | 61.0* | -13.9 | 1.7
Cc1cc(N2CCCCC2)nc(NCc2ccccc2)n1 | 32.2 | . | . | -38.2 | 9.7 | -1.4
CC(C)Cn1cnc2c(SCc3ccccn3)nc(N)nc21 | 13.6 | . | . | 2.7 | . | .
Cc1ccc(N(Cc2ccc([N+](=O)[O-])cc2)C(=O)c2ccco2)cc1C | 4.8 | . | -2.8 | 62.6* | -10.3 | 0.9
CS(=O)(=O)N1N=C(c2ccco2)CC1c1ccccc1Cl (stereo not drawn) | 9.7 | -1.7 | -0.5 | 0.4 | -0.1 | 0.6
Cc1ccc(-c2csc3nc[nH]c(=S)c23)cc1 | 16.1 | 51.0* | -4.7 | 27.9 | -8.9 | 0.2
C=C(C)Cn1c(N2CCN(c3ccc(OC)cc3)CC2)nc2c1c(=O)n(C)c(=O)n2C | 6.4 | -4.5 | 6.5 | -4.8 | -24.3 | 3.4
C/C(=N/NC(=O)c1ccncc1)c1cc2ccc(O)cc2oc1=O | 5.2 | -34.5 | -30.9 | 14.5 | -67.7 | 47.7*
Cc1nnc(NC(=O)c2ccc(S(=O)(=O)N3CCc4ccccc4C3)cc2)o1 | 5.5 | 49.4* | -8.5 | 16.7 | -12.2 | 0.3
CN(C)c1ccc(/C=C/c2ccc3ccccc3[n+]2C)cc1 | 100.4* | 23.4 | 15.0 | -25.5 | -40.1 | -1.8
CC(C)C[C@H](NC(=O)c1[nH]cnc1C(=O)N[C@@H](Cc1ccccc1)C(=O)OCc1ccccc1)C(=O)OCc1ccccc1 | . | -4.7 | . | . | . | .
Cc1ccc(-c2oc3ncnc(N)c3c2-c2ccc(C)cc2)cc1 | 4.8 | . | -21.8 | 60.8* | -1.9 | 0.1
COc1ccc(C(O)CN2CCC3(CC2)CC(O)c2ccc4ccccc4c2O3)cc1 (stereo not drawn) | 9.1 | . | . | -92.7 | . | .
O=C(O)CCCn1cc(NC(=O)c2cc(F)c(F)cc2Cl)cn1 | 11.0 | -21.4 | 3.3 | 60.8* | -4.0 | 0.8
S=C1SCN(C2CCCCCCCCCCC2)CN1C1CCCCCCCCCCC1 | 40.8* | . | . | 12.5 | . | .
N/C(=N\OC(=O)c1cccs1)C1(c2ccc(Cl)cc2Cl)CC1 | 54.3* | 2.2 | -10.4 | -35.4 | 18.1 | 0.2
CCOC(=O)C1=C(C)N(c2ccc(OC)cc2)C(=O)/C1=C\c1ccc(O)c(OCC)c1 | 41.4* | -12.1 | -9.6 | 31.5 | 14.7 | -0.8
CCc1[nH]nc2c1C(c1ccc(Br)s1)C(C#N)=C(N)O2 (stereo not drawn) | 44.3* | -8.8 | . | -17.0 | -17.2 | 0.6
COc1cccc(OC)c1CN(Cc1ccccn1)C1CC(C)(C)NC(C)(C)C1 | 9.3 | . | . | -49.6 | . | .
COc1cccc(-c2cc(C(F)(F)F)nc(NCc3ccco3)n2)c1 | 6.7 | . | . | 28.1 | -15.6 | 1.3
Cc1ccc(S(=O)(=O)NCCc2ccccc2)cc1 | 9.2 | . | . | 18.7 | -6.7 | -5.0
CCOC(=O)C1=C(C)NC(=S)N(C(C)=O)C1c1ccccc1 (stereo not drawn) | . | 1.0 | . | 64.8* | -26.1 | 1.7
SMILES | PGE2 EP2 inh | Pf gametocyte | S1P3 antagonist | EP2 mod | S1P4 antagonist | S1P4 agonist
COC(=O)CSc1nc2ccccc2c(=O)n1-c1ccc(F)cc1 | 7.7 | . | . | 18.3 | . | .
COc1ccccc1NC(=O)CN1C(=O)C(C)(C)Oc2ccc(C(=O)NC3CCCC3)cc21 | 7.5 | . | . | 31.1 | . | .
CCCC(c1nnnn1Cc1ccccc1)N(Cc1ccco1)Cc1cc2cc(C)cc(C)c2[nH]c1=O (stereo not drawn) | 5.7 | . | . | 12.8 | . | .
COc1ccccc1-c1cc(C(F)(F)F)nc(S(=O)(=O)CCCC(=O)Nc2cccnc2Cl)n1 | 8.3 | -21.8 | -5.3 | 24.1 | 49.9* | -0.7
O=C1CN(S(=O)(=O)c2ccc3c(c2)NC(=O)CO3)CCN1 | -1.2 | . | . | -11.0 | . | .
CN1CCN(CCCBr)CC1 | 41.0* | . | . | 27.6 | . | .
COC(=O)c1sccc1NC(=O)c1ccccc1 | 0.2 | -6.1 | -9.1 | -24.3 | 2.3 | -0.7
O=C(NCCCc1ccccn1)c1cc2ccc(F)cc2[nH]1 | 5.8 | . | . | -94.5 | . | .
COc1ccc(CC(=O)NC(C)c2nc3cccnc3n2C(C)C)cc1OC (stereo not drawn) | 6.7 | . | . | -29.9 | . | .
O=C(CSc1nc2ccccc2n1Cc1ccc(F)cc1)N1CCOCC1 | 9.6 | . | . | -27.3 | . | .
O=C(O)CSc1nc2ccccc2c2c1CCCC2 | 9.0 | . | . | 88.1* | . | .
O=C(CSc1nnc(-c2cccnc2)n1Cc1ccco1)N1c2ccccc2Sc2ccccc21 | 7.2 | -47.6 | 91.2* | -5.5 | 1.2 | -1.8
Cc1ccc(S(=O)(=O)Nc2ccccc2C(=O)c2ccc(C)c(C)c2)cc1 | 45.2* | . | . | 4.2 | . | .
C=CCNc1nc(N)c(C(=O)Nc2cc(C)on2)s1 | 45.6* | . | -9.9 | -3.9 | -11.2 | 1.5
CC1C(=O)C(C)C(c2ccco2)NC1c1ccco1 (stereo not drawn) | 6.1 | . | 15.1 | 12.8 | -12.9 | 1.1
Cc1cc(C)cc(C(=O)N2CCN(C)CC2)c1 | 8.6 | . | . | -11.8 | . | .
CCCn1c(SCC(=O)Nc2ccccc2C(=O)OC)nc2c1c(=O)n(C)c(=O)n2C | 3.4 | 17.2 | 0.3 | 42.6 | 6.5 | -0.8
O=C(CCCN1C(=O)/C(=C/c2ccccc2)SC1=S)Nc1cccc(O)c1 | 70.4* | -1.6 | -18.1 | -80.1 | -8.5 | -1.2
CCOC(=O)c1c(C2COc3ccccc3O2)csc1NC(=O)c1ccccc1 (stereo not drawn) | 5.4 | 0.9 | . | 31.9 | -9.3 | -2.9
Cc1ccc(CN2C(=O)C(C)Oc3ccc(C)cc32)cc1 (stereo not drawn) | 9.3 | . | . | 82.9* | . | .
COc1ccc(C2=CC(=O)N(Nc3ccccc3)C2=O)cc1 | 18.2 | -24.9 | 4.5 | -81.6 | 19.0 | 0.7
CCc1ccc2[nH]c(=O)c(CN(CC3CCCO3)C(=S)Nc3ccc(F)cc3)cc2c1 (stereo not drawn) | 6.9 | . | . | 7.5 | . | .
CCc1ccc2[nH]c(=O)c(CN(CC3CCCO3)C(=S)NCc3ccco3)cc2c1 (stereo not drawn) | 6.3 | -11.5 | -23.6 | -22.9 | 20.1 | 0.0
Cc1ccc(CN(C(=O)Cc2cccs2)C(C(=O)NC2CCCC2)c2ccc(C)o2)cc1 (stereo not drawn) | 10.1 | . | . | 55.2 | . | .
COc1ccc(N2CSC3=C(C#N)C(c4cccc(OC)c4OC)CC(=O)N3C2)cc1 (stereo not drawn) | 12.7 | . | 98.9* | 20.2 | -12.9 | -2.0
SMILES | PGE2 EP2 inh | Pf gametocyte | S1P3 antagonist | EP2 mod | S1P4 antagonist | S1P4 agonist
O=C1C=CC(=O)C(C2=C3C(=O)N(CCc4ccccc4)CC(=O)N3CCC2)=C1 | 89.9* | 6.0 | -12.7 | -53.4 | -2.0 | -0.5
CCc1nc(SCC(=O)NCc2ccc(OC)cc2)c2c(C)c(C)sc2n1 | 12.0 | . | . | 0.7 | . | .
COc1ccc2c(c1)[n+]([O-])c(/C(C)=N/NC(N)=S)c(C)[n+]2[O-] | 44.1* | . | . | 7.7 | . | .
CC(=O)NC1=NN(C(C)=O)C2(S1)C(=O)N(C(C)C)c1ccccc12 (stereo not drawn) | 9.9 | . | . | 8.6 | . | .
c1ccc(-c2nc(N3CCOCC3)c3ccccc3n2)nc1 | 11.2 | . | 17.4 | 2.9 | 6.3 | -0.4
Cc1ccc2cc(C)c(SCC(=O)N3CCCC(C)C3)nc2c1 (stereo not drawn) | 9.4 | . | . | 62.0* | . | .

Screens from PubChem.
